Inconclusive results are not listed. The source made the active and inactive calls. Unless noted, calls follow the shape of the full dose curve.
Tested on: not listed separately
Assay: AP1 Signaling Pathway (AID 357; active = well fitted curve in either direction with a large enough effect, not every such curve was filed as active; also: % is scaled to controls: 0 for no effect and ±100 for the full control effect)
Conditions: ME-180 AP-1-bla reporter, EGF-induced, beta-lactamase ratio, 5 h; at 7.69 µM (top of the series) unless noted
Procedure, shortened: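 ME-180 cells with beta-lactamase reporter under AP-1 response element, stimulated with EC50 EGF; compounds tested in titration series, 5 h at 37 °C. CCF4 substrate added 2.5 h at room temperature; 460/530 nm emission ratio gave %activity and AC50.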
With `O=C(O)[C@H]1CC=CC[C@@H]1C(=O)Nc1cccc(O)c1` the activity change, negative = inhibition was -4.95% (inactive).
For `O[C@@H](c1cc([C@@]23C[C@H]4CC[C@@H]2C[C@H](C4)C3)nc2c(Cl)cc(Cl)cc12)[C@@H]1CCCCN1`, the activity change, negative = inhibition was 1.64% (inactive).
With `CCOC(=O)c1cnc(N(C)C)nc1SC(=N)N` the activity change, negative = inhibition was -8.3% (inactive).
For `OC[C@@H]1O[C@H](n2cnc3c(/C=C(\O)c4ccccc4)ncnc32)[C@H](O)[C@@H]1O`, the activity change, negative = inhibition was -7.91% (inactive).
With `Cc1nc2ccccc2nc1-c1ccc(N=[N+]([O-])c2ccc(-c3nc4ccccc4nc3C)cc2)cc1` the activity change, negative = inhibition was 6.31% (inactive).
In the case of `O=C1[C@@H]2[C@@H](C(=O)N1c1ccc(OCc3ccccc3)cc1)[C@@H]1c3ccccc3[C@@H]2[n+]2ccccc21`, the activity change, negative = inhibition is reported as -1.52% (inactive).
For `Cc1ccc(C2=C(Cl)C(=O)C(c3ccc(C)cc3)=C(Cl)C2=O)cc1`, the activity change, negative = inhibition was 4.65% (inactive).
In the case of `C[C@@]12CC[C@@H]3[C@H](CCC4=CC(=O)CC[C@]43C)[C@@H]1CC[C@@H]2C(=O)Cn1cnc2c(=S)nc[nH]c21`, the activity change, negative = inhibition is reported as 2.82% (inactive).
With `Cc1ncn(-c2ccccc2O)c1C` the activity change, negative = inhibition was 4.1% (inactive).
For `O=[N+]([O-])c1ccc(CSCc2ccc(Cl)cc2)cc1`, the activity change, negative = inhibition was -19.3% (inactive).
For `O=C(O)CCNc1ncnc2nc[nH]c12`, the activity change, negative = inhibition was 8.82% (inactive).
For `COc1ccc(Cc2ccccc2C(=O)O)c2ccccc12`, the activity change, negative = inhibition was -1.93% (inactive).
In the case of `O[C@@H](c1cc(C(F)(F)F)nc2c(Cl)cc(Cl)cc12)[C@@H]1CCCCN1`, the activity change, negative = inhibition is reported as 14.2% (inactive).
In the case of `O=C(O)C[C@H](S)C(=O)O`, the activity change, negative = inhibition is reported as -3.09% (inactive).
For `CC(C)C12CC[C@@]3(CC[C@H]4[C@@](C)(CCC[C@]4(C)C(=O)O)[C@@H]3C1)[C@@H](CN)C2`, the activity change, negative = inhibition was -3.83% (inactive).
With `Cc1ccc(C)c(/C(=N\N=C(N)N)C2CC2)c1` the activity change, negative = inhibition was -1.56% (inactive).
For `Nc1ncnc2c1ncn2[C@H]1O[C@@H](C(=O)O)[C@@H](O)[C@H]1O`, the activity change, negative = inhibition was 17.5% (inactive).
For `Oc1c(CN2CCN(c3ccccc3)CC2)cc(Br)c2cccnc12`, the activity change, negative = inhibition was 3.27% (inactive).
For `N/N=C1/CC(=O)NC(=O)N1`, the activity change, negative = inhibition was 2.16% (inactive).
For `N[C@@H](CC1=CS(=O)(=O)c2ccc(Cl)cc21)C(=O)O`, the activity change, negative = inhibition was -5.74% (inactive).
For `C[N+]1([C@H](CO)Cc2c[nH]c3ccccc23)Cc2ccccc2C1`, the activity change, negative = inhibition was -7.62% (inactive).
With `c1ccc(C[n+]2cccc(-c3cc4ccccc4[nH]3)c2)cc1` the activity change, negative = inhibition was 2.74% (inactive).
In the case of `C[N+](C)(C)CCCSc1nc2ccccc2[nH]1`, the activity change, negative = inhibition is reported as -2.62% (inactive).
For `Cc1cc(=Nc2ccc3c(c2)c(N)cc(C)[n+]3C)nc(N)n1C`, the activity change, negative = inhibition was -3.85% (inactive).
With `COc1ncc2nc(CCc3ccccc3)c(=O)n(C)c2n1` the activity change, negative = inhibition was -29.7% (inactive).
In the case of `C[C@H](NC(=O)c1ccc(Cl)c(Cl)c1)c1ccc(-c2ccccc2)cc1`, the activity change, negative = inhibition is reported as -14.7% (inactive).
In the case of `COc1ccc2cc1Oc1ccc(cc1)C[C@@H]1c3c(cc(OC)c4c3Oc3cc5c(cc3O4)CCN[C@H]5C2)CCN1C`, the activity change, negative = inhibition is reported as -4.55% (inactive).
With `O=C(O)/C=C\C(=O)Nc1cccc2c1-c1ccccc1C2=O` the activity change, negative = inhibition was -2.3% (inactive).
For `O=C(O)/C=C\C(=O)N1Cc2cc3ccccc3nc2C1`, the activity change, negative = inhibition was 6.48% (inactive).
For `O=C(Nc1cccc2cccnc12)[C@@H]1[C@@H](C(=O)O)[C@H]2CC[C@@H]1O2`, the activity change, negative = inhibition was 6.33% (inactive).
With `CC(C)C(=O)C(C)(C)CCc1ccccn1` the activity change, negative = inhibition was 27.3% (inactive).
In the case of `OCCN(CCO)c1ncnc2nc[nH]c12`, the activity change, negative = inhibition is reported as -2.15% (inactive).
With `CCN(CC)CC[n+]1ccc2c(C)c3[nH]c4ccc(O)cc4c3c(C)c2c1` the activity change, negative = inhibition was 0.748% (inactive).
In the case of `CN(C)CCC(=O)[C@@]1(O)CC[C@H]2[C@H]3CC=C4C[C@@H](O)CC[C@]4(C)[C@H]3CC[C@]21C`, the activity change, negative = inhibition is reported as 3.32% (inactive).
In the case of `O=C1C=CC(=Nc2cccc3c(N=C4C=CC(=O)O4)cccc23)O1`, the activity change, negative = inhibition is reported as 5.25% (inactive).
For `COc1ccc2c3c(ccc2c1)N[C@H](C(=O)O)CC3`, the activity change, negative = inhibition was -4.14% (inactive).
In the case of `N=C1CCC[C@@H]1C(=S)SCCC(N)=O`, the activity change, negative = inhibition is reported as -7.71% (inactive).
For `CCN(CC)CC[n+]1ccc2c(C)c3[nH]c4ccccc4c3c(C)c2c1`, the activity change, negative = inhibition was -22.3% (inactive).
For `O=CN1CCN(C[C@H](O)CN2CCCCC2)CC1`, the activity change, negative = inhibition was 9% (inactive).
With `Oc1cc(O)c2c(c1)O[C@@H](c1ccc(O)c(O)c1)[C@H](O[C@@]1(c3cc(O)c(O)c(O)c3)Oc3cc(O)cc(O)c3[C@H](O)[C@@H]1O)C2` the activity change, negative = inhibition was 9.41% (inactive).

Target: Cytochrome P450 1A2 (Homo sapiens) (UniProt P05177)
Sequence (P05177 whole entry, looked up): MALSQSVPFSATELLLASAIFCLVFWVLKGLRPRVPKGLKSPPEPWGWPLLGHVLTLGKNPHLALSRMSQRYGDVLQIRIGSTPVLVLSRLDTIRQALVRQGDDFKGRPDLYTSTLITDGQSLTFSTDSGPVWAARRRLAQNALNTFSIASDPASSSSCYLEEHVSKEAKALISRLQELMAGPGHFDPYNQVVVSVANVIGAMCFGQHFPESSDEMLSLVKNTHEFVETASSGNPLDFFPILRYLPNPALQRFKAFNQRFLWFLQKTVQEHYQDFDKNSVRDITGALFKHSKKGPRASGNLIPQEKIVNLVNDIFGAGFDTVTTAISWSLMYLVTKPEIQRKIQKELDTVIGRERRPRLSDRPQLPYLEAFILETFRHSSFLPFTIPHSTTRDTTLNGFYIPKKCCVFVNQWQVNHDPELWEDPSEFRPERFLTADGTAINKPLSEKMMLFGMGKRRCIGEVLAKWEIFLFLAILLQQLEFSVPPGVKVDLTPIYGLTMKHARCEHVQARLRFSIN
Assay: p450-cyp1a2 (AID 410); also: potency is read from the fitted curve at half-maximal effect;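 as to activity change, negative = inhibition: -100% = full effect of reference inhibitor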
Conditions: recombinant CYP1A2, luciferin-ME demethylation, luminescence; series mostly up to 11.4 µM; activity change, negative = inhibition: at the top concentration
Procedure, shortened: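 20nM CYP1A2 with 100uM Luciferin-ME (at Km) in 100mM KPO4; compound preincubated 10 min, NADPH regeneration added, 60 min at room temperature. Luciferin quantified by luminescence after detection reagent; normalized to 57 uM furafylline.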
With `O=C(O)[C@H]1CC=CC[C@@H]1C(=O)Nc1cccc(O)c1` the “activity change, negative = inhibition” value was -18.8% (inactive).
With `O[C@@H](c1cc([C@@]23C[C@H]4CC[C@@H]2C[C@H](C4)C3)nc2c(Cl)cc(Cl)cc12)[C@@H]1CCCCN1` the activity change, negative = inhibition was -10.5% [at 2.29 µM] (inactive).
With `CCOC(=O)c1cnc(N(C)C)nc1SC(=N)N` the activity change, negative = inhibition was -22.6% [at 2.29 µM] (inactive).
For `OC[C@@H]1O[C@H](n2cnc3c(/C=C(\O)c4ccccc4)ncnc32)[C@H](O)[C@@H]1O`, the Potency was 0.501 µM (active).
For `Cc1nc2ccccc2nc1-c1ccc(N=[N+]([O-])c2ccc(-c3nc4ccccc4nc3C)cc2)cc1`, the Potency was 6.31 µM (active).
With `O=C1[C@@H]2[C@@H](C(=O)N1c1ccc(OCc3ccccc3)cc1)[C@@H]1c3ccccc3[C@@H]2[n+]2ccccc21` the “activity change, negative = inhibition” value was -19.6% (inactive).
With `Cc1ccc(C2=C(Cl)C(=O)C(c3ccc(C)cc3)=C(Cl)C2=O)cc1` the activity change, negative = inhibition was -16.9% [at 2.29 µM] (inactive).
With `C[C@@]12CC[C@@H]3[C@H](CCC4=CC(=O)CC[C@]43C)[C@@H]1CC[C@@H]2C(=O)Cn1cnc2c(=S)nc[nH]c21` the “activity change, negative = inhibition” value was -15.8% (inactive).
For `Cc1ncn(-c2ccccc2O)c1C`, the Potency was 0.794 µM (active).
With `O=[N+]([O-])c1ccc(CSCc2ccc(Cl)cc2)cc1` the Potency was 3.98 µM (active).
With `O=C(O)CCNc1ncnc2nc[nH]c12` the “activity change, negative = inhibition” value was -6.6% (inactive).
With `COc1ccc(Cc2ccccc2C(=O)O)c2ccccc12` the activity change, negative = inhibition was 2.8% [at 2.29 µM] (inactive).
In the case of `O[C@@H](c1cc(C(F)(F)F)nc2c(Cl)cc(Cl)cc12)[C@@H]1CCCCN1`, the Potency is reported as 3.98 µM (active).
For `O=C(O)C[C@H](S)C(=O)O`, the “activity change, negative = inhibition” value was -3% (inactive).
With `CC(C)C12CC[C@@]3(CC[C@H]4[C@@](C)(CCC[C@]4(C)C(=O)O)[C@@H]3C1)[C@@H](CN)C2` the “activity change, negative = inhibition” value was -4% (inactive).
In the case of `Cc1ccc(C)c(/C(=N\N=C(N)N)C2CC2)c1`, the activity change, negative = inhibition is reported as 1.1% [at 2.29 µM] (inactive).
In the case of `Nc1ncnc2c1ncn2[C@H]1O[C@@H](C(=O)O)[C@@H](O)[C@H]1O`, the “activity change, negative = inhibition” value is reported as -10.9% (inactive).
For `Oc1c(CN2CCN(c3ccccc3)CC2)cc(Br)c2cccnc12`, the Potency was 1.26 µM (active).
In the case of `N/N=C1/CC(=O)NC(=O)N1`, the Potency is reported as 0.631 µM (active).
For `N[C@@H](CC1=CS(=O)(=O)c2ccc(Cl)cc21)C(=O)O`, the Potency was 0.398 µM (active).
In the case of `C[N+]1([C@H](CO)Cc2c[nH]c3ccccc23)Cc2ccccc2C1`, the “activity change, negative = inhibition” value is reported as -17.8% (inactive).
In the case of `c1ccc(C[n+]2cccc(-c3cc4ccccc4[nH]3)c2)cc1`, the Potency is reported as 1.26 µM (active).
In the case of `C[N+](C)(C)CCCSc1nc2ccccc2[nH]1`, the “activity change, negative = inhibition” value is reported as -15.1% (inactive).
For `Cc1cc(=Nc2ccc3c(c2)c(N)cc(C)[n+]3C)nc(N)n1C`, the activity change, negative = inhibition was -5.3% [at 2.29 µM] (inactive).
In the case of `COc1ncc2nc(CCc3ccccc3)c(=O)n(C)c2n1`, the Potency is reported as 5.01 µM (active).
For `C[C@H](NC(=O)c1ccc(Cl)c(Cl)c1)c1ccc(-c2ccccc2)cc1`, the Potency was 0.631 µM (active).
With `COc1ccc2cc1Oc1ccc(cc1)C[C@@H]1c3c(cc(OC)c4c3Oc3cc5c(cc3O4)CCN[C@H]5C2)CCN1C` the “activity change, negative = inhibition” value was -14.6% (inactive).
For `O=C(O)/C=C\C(=O)Nc1cccc2c1-c1ccccc1C2=O`, the Potency was 2.51 µM (active).
In the case of `O=C(O)/C=C\C(=O)N1Cc2cc3ccccc3nc2C1`, the “activity change, negative = inhibition” value is reported as -16.3% (inactive).
With `O=C(Nc1cccc2cccnc12)[C@@H]1[C@@H](C(=O)O)[C@H]2CC[C@@H]1O2` the “activity change, negative = inhibition” value was -11% (inactive).
For `CC(C)C(=O)C(C)(C)CCc1ccccn1`, the Potency was 2.51 µM (active).
With `OCCN(CCO)c1ncnc2nc[nH]c12` the “activity change, negative = inhibition” value was -9.2% (inactive).
With `CCN(CC)CC[n+]1ccc2c(C)c3[nH]c4ccc(O)cc4c3c(C)c2c1` the Potency was 3.16 µM (active).
In the case of `CN(C)CCC(=O)[C@@]1(O)CC[C@H]2[C@H]3CC=C4C[C@@H](O)CC[C@]4(C)[C@H]3CC[C@]21C`, the “activity change, negative = inhibition” value is reported as -5.7% (inactive).
For `O=C1C=CC(=Nc2cccc3c(N=C4C=CC(=O)O4)cccc23)O1`, the “activity change, negative = inhibition” value was -14% (inactive).
In the case of `COc1ccc2c3c(ccc2c1)N[C@H](C(=O)O)CC3`, the Potency is reported as 0.501 µM (active).
For `N=C1CCC[C@@H]1C(=S)SCCC(N)=O`, the Potency was 3.16 µM (active).
In the case of `CCN(CC)CC[n+]1ccc2c(C)c3[nH]c4ccccc4c3c(C)c2c1`, the Potency is reported as 2.51 µM (active).
With `O=CN1CCN(C[C@H](O)CN2CCCCC2)CC1` the activity change, negative = inhibition was -17.6% [at 2.29 µM] (inactive).
With `Oc1cc(O)c2c(c1)O[C@@H](c1ccc(O)c(O)c1)[C@H](O[C@@]1(c3cc(O)c(O)c(O)c3)Oc3cc(O)cc(O)c3[C@H](O)[C@@H]1O)C2` the “activity change, negative = inhibition” value was -13.3% (inactive).

— PubChem BioAssay (NCATS)
